Assay results as given in article PMC7862700, “An all-to-all approach to the identification of sequence-specific readers for epigenetic DNA modifications on cytosine”.

What was measured:
Test in all cases: DAPPL (digital affinity profiling via proximity ligation, sequencing); 10 mM Tris-HCl pH 7.5, 50 mM NaCl, 1 mM DTT, 4% glycerol, room temperature, 30 min; GST-TFs on glutathione beads, 16-mer random dsDNA library, 0.1% formaldehyde crosslink after washing; high values mean tight binding
Conditions in all cases: protein: recombinant; tags: N-terminal GST; dsDNA, one strand shown
ELK1 = target: T1, ELK1 (Homo sapiens, UniProt P19419 1-428)
T1 sequence: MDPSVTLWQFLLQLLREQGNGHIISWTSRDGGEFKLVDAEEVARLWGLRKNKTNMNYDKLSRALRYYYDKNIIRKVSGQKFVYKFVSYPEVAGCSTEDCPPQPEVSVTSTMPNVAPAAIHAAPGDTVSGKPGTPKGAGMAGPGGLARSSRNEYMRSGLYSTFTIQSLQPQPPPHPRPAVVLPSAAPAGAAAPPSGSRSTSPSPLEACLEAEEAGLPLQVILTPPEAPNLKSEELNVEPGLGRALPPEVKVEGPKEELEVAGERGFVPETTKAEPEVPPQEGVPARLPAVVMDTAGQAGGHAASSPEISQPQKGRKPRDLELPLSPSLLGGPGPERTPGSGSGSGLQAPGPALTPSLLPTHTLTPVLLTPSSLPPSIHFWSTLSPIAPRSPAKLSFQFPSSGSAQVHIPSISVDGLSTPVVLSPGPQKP
Summary of the method: (§1)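 Pools were built from human transcription factors expressed in yeast as GST fusions, captured on glutathione beads and DNA-barcoded, along with a tag-only sample. Incubation with 200 nmole of a 16-mer random double-stranded DNA library lasted 30 min at room temperature in Tris/NaCl/DTT/glycerol buffer, and was followed by washing, 0.1% formaldehyde crosslinking, proximity ligation, PCR amplification and Illumina NextSeq500 sequencing. Binding signal is the quotient of each hexamer's read frequency for a factor and its frequency for the tag-only sample.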

GABPA = target: T2, GABPA (Homo sapiens, UniProt Q06546 1-454)
T2 sequence: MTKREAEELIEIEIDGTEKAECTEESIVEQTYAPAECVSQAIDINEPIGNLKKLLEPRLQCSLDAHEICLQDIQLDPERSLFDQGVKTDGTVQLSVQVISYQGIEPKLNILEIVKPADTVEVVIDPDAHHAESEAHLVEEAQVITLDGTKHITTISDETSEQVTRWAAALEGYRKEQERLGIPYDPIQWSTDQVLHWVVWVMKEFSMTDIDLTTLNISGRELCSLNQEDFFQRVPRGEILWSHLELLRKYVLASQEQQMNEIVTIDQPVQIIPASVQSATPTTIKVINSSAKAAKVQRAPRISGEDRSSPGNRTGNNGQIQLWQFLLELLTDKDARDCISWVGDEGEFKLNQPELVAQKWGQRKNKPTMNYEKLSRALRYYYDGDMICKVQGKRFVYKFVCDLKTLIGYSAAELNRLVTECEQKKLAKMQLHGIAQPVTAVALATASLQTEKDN
Summary of the method: as §1

ELF1 = ELF1 (Homo sapiens, UniProt P32519 1-619)
Summary of the method: as §1

SPI1 = SPI1 (Homo sapiens, UniProt P17947 1-270)
Summary of the method: as §1

SPIB = SPIB (Homo sapiens, UniProt Q01892 1-262)
Summary of the method: as §1

FEV = target: T3, FEV (Homo sapiens, UniProt Q99581 1-238)
T3 sequence: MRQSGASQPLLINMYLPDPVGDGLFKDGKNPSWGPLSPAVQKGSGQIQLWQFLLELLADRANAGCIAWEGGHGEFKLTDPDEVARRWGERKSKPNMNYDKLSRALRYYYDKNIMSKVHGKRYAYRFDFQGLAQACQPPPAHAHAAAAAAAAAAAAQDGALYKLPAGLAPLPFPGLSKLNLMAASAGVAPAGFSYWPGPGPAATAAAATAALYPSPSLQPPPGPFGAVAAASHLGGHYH
Summary of the method: as §1

ETV5 = ETV5 (Homo sapiens, UniProt P41161 1-510)
Summary of the method: as §1

ELF4 = ELF4 (Homo sapiens, UniProt Q99607 1-663)
Summary of the method: as §1

ELK4 = target: T4, ELK4 (Homo sapiens, UniProt P28324-2 1-405)
T4 sequence: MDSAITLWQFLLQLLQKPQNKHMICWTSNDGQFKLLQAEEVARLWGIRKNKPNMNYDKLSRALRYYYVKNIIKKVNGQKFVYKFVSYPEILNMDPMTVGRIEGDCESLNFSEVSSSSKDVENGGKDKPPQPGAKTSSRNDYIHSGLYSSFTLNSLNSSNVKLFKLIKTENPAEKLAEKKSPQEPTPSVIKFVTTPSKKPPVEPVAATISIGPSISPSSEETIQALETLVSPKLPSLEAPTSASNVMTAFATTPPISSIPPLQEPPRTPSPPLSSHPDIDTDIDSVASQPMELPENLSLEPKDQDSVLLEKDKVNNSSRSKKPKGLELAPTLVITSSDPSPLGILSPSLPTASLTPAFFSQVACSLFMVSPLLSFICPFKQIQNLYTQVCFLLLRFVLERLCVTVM
Summary of the method: as §1

ETV1 = ETV1 (Homo sapiens, UniProt P50549 1-477)
Summary of the method: as §1

ERF = target: T5, ERF (Homo sapiens, UniProt P50548 1-548)
T5 sequence: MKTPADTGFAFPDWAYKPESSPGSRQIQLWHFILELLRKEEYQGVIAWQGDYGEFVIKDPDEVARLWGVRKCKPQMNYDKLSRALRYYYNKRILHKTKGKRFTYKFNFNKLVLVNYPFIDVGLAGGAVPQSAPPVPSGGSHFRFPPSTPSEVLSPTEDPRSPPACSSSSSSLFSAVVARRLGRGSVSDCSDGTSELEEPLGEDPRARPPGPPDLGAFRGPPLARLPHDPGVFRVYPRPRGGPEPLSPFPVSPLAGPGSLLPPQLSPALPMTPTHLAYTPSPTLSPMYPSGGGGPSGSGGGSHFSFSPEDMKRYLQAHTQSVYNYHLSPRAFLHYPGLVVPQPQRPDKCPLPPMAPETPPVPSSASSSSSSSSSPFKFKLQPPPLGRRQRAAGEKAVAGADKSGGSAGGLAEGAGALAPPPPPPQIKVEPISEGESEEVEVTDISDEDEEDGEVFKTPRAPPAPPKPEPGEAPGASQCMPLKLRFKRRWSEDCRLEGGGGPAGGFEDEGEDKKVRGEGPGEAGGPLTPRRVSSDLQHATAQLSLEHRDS
Summary of the method: as §1

ETV3L = target: T6, ETV3L (Homo sapiens, UniProt Q6ZN32 1-361)
T6 sequence: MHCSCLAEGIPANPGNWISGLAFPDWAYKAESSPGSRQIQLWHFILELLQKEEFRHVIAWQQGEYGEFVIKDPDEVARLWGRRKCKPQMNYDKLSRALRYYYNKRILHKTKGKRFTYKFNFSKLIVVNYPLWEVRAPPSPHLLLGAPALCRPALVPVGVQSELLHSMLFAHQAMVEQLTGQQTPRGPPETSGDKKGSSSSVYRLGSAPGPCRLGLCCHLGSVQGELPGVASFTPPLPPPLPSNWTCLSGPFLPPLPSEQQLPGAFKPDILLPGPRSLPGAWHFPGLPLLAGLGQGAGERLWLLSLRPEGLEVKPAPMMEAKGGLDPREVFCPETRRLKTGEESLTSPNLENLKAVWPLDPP
Summary of the method: as §1

ETV7 = target: T7, ETV7 (Homo sapiens, UniProt Q9Y603 1-341)
T7 sequence: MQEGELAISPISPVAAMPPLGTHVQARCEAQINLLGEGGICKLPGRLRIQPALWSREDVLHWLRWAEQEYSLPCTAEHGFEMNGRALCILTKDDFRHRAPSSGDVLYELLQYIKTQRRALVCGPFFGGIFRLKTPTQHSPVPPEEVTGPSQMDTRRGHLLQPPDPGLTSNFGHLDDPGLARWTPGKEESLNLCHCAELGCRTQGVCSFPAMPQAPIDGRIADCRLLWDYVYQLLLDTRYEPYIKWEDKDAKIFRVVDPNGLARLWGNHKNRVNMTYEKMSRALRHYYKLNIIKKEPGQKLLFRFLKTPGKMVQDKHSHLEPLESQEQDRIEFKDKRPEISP
Summary of the method: as §1

EHF = target: T8, EHF (Homo sapiens, UniProt Q9NZC4 1-300)
T8 sequence: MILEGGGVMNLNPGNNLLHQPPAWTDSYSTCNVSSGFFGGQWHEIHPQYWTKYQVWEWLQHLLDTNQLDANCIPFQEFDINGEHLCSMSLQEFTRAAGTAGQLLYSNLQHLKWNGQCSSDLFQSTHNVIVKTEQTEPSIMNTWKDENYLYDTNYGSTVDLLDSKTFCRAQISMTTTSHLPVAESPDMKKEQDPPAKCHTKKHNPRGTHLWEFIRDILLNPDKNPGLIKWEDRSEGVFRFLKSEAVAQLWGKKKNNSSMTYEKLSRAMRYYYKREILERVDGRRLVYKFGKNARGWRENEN
Summary of the method: as §1

ELF3 = target: T9, ELF3 (Homo sapiens, UniProt P78545 1-371)
T9 sequence: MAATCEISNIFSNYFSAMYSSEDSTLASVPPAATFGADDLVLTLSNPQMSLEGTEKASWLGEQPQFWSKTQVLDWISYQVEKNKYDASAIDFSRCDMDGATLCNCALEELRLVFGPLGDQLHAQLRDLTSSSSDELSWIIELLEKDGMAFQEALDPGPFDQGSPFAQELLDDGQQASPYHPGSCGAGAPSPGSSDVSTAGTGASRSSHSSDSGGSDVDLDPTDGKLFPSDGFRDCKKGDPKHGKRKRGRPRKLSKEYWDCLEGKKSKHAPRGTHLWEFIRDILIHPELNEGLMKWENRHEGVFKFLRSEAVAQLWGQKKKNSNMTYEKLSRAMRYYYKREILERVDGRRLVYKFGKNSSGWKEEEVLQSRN
Summary of the method: as §1

ETS2 = target: T10, ETS2 (Homo sapiens, UniProt P15036 1-469)
T10 sequence: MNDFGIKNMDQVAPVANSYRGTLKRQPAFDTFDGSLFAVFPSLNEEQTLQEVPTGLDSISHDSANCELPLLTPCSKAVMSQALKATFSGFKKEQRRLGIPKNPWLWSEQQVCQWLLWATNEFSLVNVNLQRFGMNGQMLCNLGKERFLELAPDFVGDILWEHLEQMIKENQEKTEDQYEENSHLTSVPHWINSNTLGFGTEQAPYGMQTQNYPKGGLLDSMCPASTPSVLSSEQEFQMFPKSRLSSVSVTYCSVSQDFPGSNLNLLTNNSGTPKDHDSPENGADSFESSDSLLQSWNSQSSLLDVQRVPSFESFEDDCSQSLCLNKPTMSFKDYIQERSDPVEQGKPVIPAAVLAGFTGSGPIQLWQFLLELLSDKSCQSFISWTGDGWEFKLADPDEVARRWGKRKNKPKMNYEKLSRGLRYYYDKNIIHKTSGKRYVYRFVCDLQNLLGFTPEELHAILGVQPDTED
Summary of the method: as §1

SPDEF = target: T11, SPDEF (Homo sapiens, UniProt O95238 1-335)
T11 sequence: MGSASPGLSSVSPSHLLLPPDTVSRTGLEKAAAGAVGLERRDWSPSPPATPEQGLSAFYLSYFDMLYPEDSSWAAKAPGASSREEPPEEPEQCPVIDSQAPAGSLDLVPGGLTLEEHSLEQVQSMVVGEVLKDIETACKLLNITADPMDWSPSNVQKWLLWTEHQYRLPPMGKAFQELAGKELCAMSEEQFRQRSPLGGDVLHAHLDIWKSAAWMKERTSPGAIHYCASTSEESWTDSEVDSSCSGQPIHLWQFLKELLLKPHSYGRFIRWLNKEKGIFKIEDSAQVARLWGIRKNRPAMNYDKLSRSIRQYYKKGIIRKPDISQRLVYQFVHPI
Summary of the method: as §1

ETV3 = target: T12, ETV3 (Homo sapiens, UniProt P41162-2 1-143)
T12 sequence: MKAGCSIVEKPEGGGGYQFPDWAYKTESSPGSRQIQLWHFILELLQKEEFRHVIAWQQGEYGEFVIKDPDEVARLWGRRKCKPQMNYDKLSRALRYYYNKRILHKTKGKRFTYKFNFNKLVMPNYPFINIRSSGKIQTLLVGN
Summary of the method: as §1

Chain of ETV5 (P41161 whole entry): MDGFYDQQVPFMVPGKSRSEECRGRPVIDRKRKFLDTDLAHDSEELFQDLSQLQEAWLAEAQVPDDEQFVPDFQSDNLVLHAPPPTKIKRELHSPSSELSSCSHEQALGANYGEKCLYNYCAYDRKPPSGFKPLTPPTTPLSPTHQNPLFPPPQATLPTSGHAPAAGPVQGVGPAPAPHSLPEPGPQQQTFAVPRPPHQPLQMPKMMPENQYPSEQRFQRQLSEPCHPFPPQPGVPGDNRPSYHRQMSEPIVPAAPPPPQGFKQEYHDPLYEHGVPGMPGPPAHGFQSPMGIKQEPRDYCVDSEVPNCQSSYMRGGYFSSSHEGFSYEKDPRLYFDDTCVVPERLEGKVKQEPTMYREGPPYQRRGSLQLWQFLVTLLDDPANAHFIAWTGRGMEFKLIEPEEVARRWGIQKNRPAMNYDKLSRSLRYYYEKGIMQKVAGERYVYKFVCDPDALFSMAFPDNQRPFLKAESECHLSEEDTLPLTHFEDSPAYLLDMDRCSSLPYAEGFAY
Chain of ELF1 (P32519 whole entry): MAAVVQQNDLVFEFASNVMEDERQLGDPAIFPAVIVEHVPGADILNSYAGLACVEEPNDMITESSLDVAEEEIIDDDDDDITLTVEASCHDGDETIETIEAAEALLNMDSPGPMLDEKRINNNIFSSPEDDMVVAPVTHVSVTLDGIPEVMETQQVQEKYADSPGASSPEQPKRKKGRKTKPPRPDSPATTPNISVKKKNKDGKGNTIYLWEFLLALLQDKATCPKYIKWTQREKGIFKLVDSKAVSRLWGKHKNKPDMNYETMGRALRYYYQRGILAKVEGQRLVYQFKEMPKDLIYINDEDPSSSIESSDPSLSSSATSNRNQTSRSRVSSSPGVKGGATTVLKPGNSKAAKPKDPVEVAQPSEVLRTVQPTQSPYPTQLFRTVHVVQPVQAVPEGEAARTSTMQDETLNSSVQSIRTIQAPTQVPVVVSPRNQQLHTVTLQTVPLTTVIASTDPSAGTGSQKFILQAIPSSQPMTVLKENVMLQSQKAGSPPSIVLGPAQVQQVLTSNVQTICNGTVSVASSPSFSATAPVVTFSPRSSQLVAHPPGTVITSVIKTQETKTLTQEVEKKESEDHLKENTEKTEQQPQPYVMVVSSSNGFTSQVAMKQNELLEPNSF
Chain of ELF4 (Q99607 whole entry): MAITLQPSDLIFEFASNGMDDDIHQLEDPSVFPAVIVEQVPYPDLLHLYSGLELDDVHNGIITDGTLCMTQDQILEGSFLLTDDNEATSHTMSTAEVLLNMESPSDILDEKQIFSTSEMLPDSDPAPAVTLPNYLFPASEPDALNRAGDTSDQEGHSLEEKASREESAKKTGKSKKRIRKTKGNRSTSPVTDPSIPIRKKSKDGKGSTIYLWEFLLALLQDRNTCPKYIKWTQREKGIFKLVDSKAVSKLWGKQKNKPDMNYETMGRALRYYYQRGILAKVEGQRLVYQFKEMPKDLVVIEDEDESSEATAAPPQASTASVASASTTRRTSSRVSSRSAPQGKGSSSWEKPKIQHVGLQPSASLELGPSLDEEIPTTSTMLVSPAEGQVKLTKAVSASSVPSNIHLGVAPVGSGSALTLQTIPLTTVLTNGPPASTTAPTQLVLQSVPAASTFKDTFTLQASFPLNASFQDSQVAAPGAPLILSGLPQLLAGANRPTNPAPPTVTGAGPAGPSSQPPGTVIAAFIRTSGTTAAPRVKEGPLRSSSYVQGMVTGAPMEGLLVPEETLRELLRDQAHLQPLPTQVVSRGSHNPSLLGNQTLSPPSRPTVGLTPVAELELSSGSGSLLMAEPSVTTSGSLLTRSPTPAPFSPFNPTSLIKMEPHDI
Chain of SPIB (Q01892 whole entry): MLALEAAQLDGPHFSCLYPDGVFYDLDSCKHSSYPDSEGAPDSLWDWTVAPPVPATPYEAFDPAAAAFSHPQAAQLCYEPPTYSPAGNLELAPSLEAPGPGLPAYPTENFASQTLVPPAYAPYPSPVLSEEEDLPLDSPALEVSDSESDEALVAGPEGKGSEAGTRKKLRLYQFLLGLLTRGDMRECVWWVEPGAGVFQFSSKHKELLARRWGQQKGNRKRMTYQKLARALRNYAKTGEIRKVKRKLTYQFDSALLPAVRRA
Chain of ETV1 (P50549 whole entry): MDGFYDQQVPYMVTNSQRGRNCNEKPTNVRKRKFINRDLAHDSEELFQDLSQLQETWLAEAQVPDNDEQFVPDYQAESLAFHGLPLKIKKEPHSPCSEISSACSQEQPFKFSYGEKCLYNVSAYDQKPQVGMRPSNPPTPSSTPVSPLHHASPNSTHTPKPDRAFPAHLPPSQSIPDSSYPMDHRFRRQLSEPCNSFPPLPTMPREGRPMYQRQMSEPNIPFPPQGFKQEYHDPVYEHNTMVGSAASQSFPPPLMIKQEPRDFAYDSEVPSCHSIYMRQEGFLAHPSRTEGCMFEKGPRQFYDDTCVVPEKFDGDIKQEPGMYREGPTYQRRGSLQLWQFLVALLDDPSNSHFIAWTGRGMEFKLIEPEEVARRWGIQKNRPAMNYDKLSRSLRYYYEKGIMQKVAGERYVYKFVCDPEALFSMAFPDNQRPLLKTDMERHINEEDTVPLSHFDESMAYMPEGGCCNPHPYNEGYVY

Row | Sequence | binding signal (ELK1) | binding signal (GABPA) | binding signal (ELF1) | binding signal (SPI1) | binding signal (SPIB) | binding signal (FEV) | binding signal (ETV5) | binding signal (ELF4) | binding signal (ELK4) | binding signal (ETV1) | binding signal (ERF) | binding signal (ETV3L) | binding signal (ETV7) | binding signal (EHF) | binding signal (ELF3) | binding signal (ETS2) | binding signal (SPDEF) | binding signal (ETV3)
1 | CAGCCT | 1.11 fold enrichment (6-mer frequency, TF over GST control) | 1.09 fold enrichment (6-mer frequency, TF over GST control) | 1.06 fold enrichment (6-mer frequency, TF over GST control) | 1.03 fold enrichment (6-mer frequency, TF over GST control) | 1.09 fold enrichment (6-mer frequency, TF over GST control) | 1.02 fold enrichment (6-mer frequency, TF over GST control) | 1.04 fold enrichment (6-mer frequency, TF over GST control) | 1.12 fold enrichment (6-mer frequency, TF over GST control) | 1.01 fold enrichment (6-mer frequency, TF over GST control) | 1.02 fold enrichment (6-mer frequency, TF over GST control) | 1.1 fold enrichment (6-mer frequency, TF over GST control) | 1.02 fold enrichment (6-mer frequency, TF over GST control) | 1.13 fold enrichment (6-mer frequency, TF over GST control) |  |  |  |  | 
2 | ATAGCC | 1.08 fold enrichment (6-mer frequency, TF over GST control) | 1.11 fold enrichment (6-mer frequency, TF over GST control) | 1.05 fold enrichment (6-mer frequency, TF over GST control) |  | 1.04 fold enrichment (6-mer frequency, TF over GST control) | 1.1 fold enrichment (6-mer frequency, TF over GST control) | 1.1 fold enrichment (6-mer frequency, TF over GST control) | 1.1 fold enrichment (6-mer frequency, TF over GST control) |  | 1.03 fold enrichment (6-mer frequency, TF over GST control) | 1.1 fold enrichment (6-mer frequency, TF over GST control) |  |  | 1.1 fold enrichment (6-mer frequency, TF over GST control) | 1.15 fold enrichment (6-mer frequency, TF over GST control) | 1.07 fold enrichment (6-mer frequency, TF over GST control) | 1.08 fold enrichment (6-mer frequency, TF over GST control) | 1.06 fold enrichment (6-mer frequency, TF over GST control)
